# Columns and labels:
# Assay in all cases: DAPPL (digital affinity profiling via proximity ligation, sequencing); 10 mM Tris-HCl pH 7.5, 50 mM NaCl, 1 mM DTT, 4% glycerol, room temperature, 30 min; GST-TFs on glutathione beads, 16-mer random dsDNA library, 0.1% formaldehyde crosslink after washing; high values mean tight binding
# FLI1 = target: T1, FLI1 (Homo sapiens, UniProt Q01543 1-452); details: protein: recombinant; tags: N-terminal GST; dsDNA, one strand shown
# T1 sequence: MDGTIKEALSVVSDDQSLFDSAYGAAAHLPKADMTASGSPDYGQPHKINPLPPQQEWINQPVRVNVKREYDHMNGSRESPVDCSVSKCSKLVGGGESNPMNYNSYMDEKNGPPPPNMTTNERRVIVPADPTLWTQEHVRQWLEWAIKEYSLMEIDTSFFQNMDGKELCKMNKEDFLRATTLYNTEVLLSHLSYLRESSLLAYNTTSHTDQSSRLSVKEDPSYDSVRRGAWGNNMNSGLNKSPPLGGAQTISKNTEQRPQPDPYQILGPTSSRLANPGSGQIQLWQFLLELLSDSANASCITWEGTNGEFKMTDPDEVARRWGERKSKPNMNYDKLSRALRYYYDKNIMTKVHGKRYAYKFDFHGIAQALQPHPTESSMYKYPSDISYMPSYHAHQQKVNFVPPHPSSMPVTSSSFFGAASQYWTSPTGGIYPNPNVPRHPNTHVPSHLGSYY
# In short: (§1)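 After expression in yeast as GST fusions, human transcription factors were bound to glutathione beads, DNA-barcoded and mixed with a tag-only sample. The pools were incubated with 200 nmole of a 16-mer random double-stranded DNA library in Tris/NaCl/DTT/glycerol buffer (30 min, room temperature), washed and crosslinked with 0.1% formaldehyde. Proximity ligation with BsaI/T4 ligase ran for 1 h at 37 °C, before PCR amplification and sequencing on an Illumina NextSeq500. Binding signal is a hexamer's read frequency for a factor divided by its frequency for the tag-only sample.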
# GABPA = target: T2, GABPA (Homo sapiens, UniProt Q06546 1-454); details: protein: recombinant; tags: N-terminal GST; dsDNA, one strand shown
# T2 sequence: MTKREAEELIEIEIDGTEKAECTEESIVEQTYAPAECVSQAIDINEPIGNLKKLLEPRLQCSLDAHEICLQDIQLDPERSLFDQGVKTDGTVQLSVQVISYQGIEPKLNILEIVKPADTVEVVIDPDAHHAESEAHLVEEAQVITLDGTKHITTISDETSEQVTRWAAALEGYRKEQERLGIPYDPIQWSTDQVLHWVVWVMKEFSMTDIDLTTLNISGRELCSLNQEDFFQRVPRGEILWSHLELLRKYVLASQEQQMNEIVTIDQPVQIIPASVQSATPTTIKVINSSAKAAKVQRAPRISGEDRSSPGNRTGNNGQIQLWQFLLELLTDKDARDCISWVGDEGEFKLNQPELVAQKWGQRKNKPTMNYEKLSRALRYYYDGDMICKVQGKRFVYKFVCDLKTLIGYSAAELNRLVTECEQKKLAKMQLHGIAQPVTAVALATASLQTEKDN
# In short: as §1
# ERG = target: T3, ERG (Homo sapiens, UniProt P11308 1-479); details: protein: recombinant; tags: N-terminal GST; dsDNA, one strand shown
# T3 sequence: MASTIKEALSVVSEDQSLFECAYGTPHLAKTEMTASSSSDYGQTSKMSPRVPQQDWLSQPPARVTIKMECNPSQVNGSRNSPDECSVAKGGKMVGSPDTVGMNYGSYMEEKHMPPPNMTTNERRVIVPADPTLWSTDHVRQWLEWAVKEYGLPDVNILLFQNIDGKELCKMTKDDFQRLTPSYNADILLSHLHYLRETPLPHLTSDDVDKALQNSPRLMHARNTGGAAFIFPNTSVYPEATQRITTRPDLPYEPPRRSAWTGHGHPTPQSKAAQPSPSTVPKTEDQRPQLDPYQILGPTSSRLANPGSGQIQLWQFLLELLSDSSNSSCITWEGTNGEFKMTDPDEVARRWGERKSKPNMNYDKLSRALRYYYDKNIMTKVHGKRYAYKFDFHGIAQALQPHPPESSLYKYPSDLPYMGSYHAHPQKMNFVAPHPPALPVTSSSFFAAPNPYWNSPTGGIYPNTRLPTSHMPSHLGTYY
# In short: as §1
# ELF1 = ELF1 (Homo sapiens, UniProt P32519 1-619); details: protein: recombinant; tags: N-terminal GST; dsDNA, one strand shown
# Chain of ELF1 (P32519 whole entry): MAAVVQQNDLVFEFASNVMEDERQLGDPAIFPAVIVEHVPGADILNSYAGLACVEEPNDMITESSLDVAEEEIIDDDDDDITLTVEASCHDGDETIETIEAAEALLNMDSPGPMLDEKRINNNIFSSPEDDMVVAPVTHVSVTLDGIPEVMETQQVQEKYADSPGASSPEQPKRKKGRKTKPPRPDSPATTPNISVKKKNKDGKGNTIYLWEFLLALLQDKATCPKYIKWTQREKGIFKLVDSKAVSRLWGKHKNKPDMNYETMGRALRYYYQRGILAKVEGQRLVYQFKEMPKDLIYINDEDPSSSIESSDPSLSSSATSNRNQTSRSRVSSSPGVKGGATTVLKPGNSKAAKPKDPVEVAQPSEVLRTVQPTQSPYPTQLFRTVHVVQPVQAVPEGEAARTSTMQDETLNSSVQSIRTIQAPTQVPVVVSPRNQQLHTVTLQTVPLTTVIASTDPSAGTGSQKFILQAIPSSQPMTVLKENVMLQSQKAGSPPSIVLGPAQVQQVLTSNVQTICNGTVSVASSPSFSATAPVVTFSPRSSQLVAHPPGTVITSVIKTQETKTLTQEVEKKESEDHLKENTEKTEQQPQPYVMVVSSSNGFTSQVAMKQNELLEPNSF
# In short: as §1
# EHF = target: T4, EHF (Homo sapiens, UniProt Q9NZC4 1-300); details: protein: recombinant; tags: N-terminal GST; dsDNA, one strand shown
# T4 sequence: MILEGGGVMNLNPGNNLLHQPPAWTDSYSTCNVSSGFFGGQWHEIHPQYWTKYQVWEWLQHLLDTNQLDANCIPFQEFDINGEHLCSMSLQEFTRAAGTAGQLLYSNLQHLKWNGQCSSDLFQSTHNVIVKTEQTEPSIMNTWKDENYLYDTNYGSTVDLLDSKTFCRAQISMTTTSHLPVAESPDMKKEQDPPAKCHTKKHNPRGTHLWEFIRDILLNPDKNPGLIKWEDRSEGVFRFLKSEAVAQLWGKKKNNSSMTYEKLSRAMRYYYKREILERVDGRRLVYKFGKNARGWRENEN
# In short: as §1
# SPI1 = SPI1 (Homo sapiens, UniProt P17947 1-270); details: protein: recombinant; tags: N-terminal GST; dsDNA, one strand shown
# In short: as §1
# SPIB = SPIB (Homo sapiens, UniProt Q01892 1-262); details: protein: recombinant; tags: N-terminal GST; dsDNA, one strand shown
# Chain of SPIB (Q01892 whole entry): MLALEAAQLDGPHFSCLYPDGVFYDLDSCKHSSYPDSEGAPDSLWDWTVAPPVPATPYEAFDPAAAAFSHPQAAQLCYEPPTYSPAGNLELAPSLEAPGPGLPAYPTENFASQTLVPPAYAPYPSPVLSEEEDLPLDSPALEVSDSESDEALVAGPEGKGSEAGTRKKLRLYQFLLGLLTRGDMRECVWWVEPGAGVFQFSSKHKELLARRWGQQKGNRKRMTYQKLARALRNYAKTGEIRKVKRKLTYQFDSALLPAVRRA
# In short: as §1
# FEV = target: T5, FEV (Homo sapiens, UniProt Q99581 1-238); details: protein: recombinant; tags: N-terminal GST; dsDNA, one strand shown
# T5 sequence: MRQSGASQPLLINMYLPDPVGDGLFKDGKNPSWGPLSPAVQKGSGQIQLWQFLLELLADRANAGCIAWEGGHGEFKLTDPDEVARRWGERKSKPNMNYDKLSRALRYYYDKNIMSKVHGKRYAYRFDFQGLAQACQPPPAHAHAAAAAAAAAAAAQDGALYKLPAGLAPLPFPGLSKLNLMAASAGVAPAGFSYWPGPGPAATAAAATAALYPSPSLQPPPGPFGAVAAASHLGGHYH
# In short: as §1
# ETV5 = ETV5 (Homo sapiens, UniProt P41161 1-510); details: protein: recombinant; tags: N-terminal GST; dsDNA, one strand shown
# Chain of ETV5 (P41161 whole entry): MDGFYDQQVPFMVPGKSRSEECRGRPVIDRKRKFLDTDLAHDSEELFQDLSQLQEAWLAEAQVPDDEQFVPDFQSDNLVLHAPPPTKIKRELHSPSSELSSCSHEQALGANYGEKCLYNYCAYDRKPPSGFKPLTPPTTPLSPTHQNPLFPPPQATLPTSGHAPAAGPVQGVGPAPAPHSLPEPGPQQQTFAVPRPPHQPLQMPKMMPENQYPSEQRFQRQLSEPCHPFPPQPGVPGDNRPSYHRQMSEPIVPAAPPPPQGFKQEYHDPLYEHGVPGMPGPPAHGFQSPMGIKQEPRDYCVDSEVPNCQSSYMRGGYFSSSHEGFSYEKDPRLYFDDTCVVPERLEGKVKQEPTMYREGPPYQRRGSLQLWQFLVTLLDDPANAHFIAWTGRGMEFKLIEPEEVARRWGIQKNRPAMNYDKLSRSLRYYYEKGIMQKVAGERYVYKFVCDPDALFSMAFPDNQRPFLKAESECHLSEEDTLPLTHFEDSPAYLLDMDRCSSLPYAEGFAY
# In short: as §1
# HSF1 = HSF1 (Homo sapiens, UniProt Q00613 1-529); details: protein: recombinant; tags: N-terminal GST; chain copies: 3; dsDNA, one strand shown
# Chain of HSF1 (Q00613 whole entry): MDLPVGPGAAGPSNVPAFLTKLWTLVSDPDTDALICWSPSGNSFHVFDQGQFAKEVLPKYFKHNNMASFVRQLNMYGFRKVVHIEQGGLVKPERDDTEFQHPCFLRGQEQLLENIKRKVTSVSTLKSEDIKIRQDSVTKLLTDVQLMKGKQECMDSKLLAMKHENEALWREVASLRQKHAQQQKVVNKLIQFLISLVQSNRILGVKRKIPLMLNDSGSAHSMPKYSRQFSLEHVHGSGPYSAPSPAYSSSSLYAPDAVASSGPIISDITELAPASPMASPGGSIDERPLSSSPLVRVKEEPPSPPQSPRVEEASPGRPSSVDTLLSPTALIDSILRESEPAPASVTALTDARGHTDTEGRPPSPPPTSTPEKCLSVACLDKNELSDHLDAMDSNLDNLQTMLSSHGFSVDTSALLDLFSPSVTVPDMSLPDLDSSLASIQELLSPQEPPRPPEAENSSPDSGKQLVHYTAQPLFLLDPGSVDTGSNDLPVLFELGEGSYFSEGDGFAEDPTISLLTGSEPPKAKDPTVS
# In short: as §1
# SPIC = target: T6, SPIC (Homo sapiens, UniProt Q8N5J4 1-248); details: protein: recombinant; tags: N-terminal GST; dsDNA, one strand shown
# T6 sequence: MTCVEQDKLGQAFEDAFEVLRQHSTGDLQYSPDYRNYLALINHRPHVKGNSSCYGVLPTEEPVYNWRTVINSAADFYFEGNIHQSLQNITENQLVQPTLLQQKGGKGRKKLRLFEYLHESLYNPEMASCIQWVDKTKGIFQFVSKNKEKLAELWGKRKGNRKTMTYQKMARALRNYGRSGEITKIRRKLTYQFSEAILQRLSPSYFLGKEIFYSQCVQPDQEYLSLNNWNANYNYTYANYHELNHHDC
# In short: as §1
# ELF4 = ELF4 (Homo sapiens, UniProt Q99607 1-663); details: protein: recombinant; tags: N-terminal GST; dsDNA, one strand shown
# Chain of ELF4 (Q99607 whole entry): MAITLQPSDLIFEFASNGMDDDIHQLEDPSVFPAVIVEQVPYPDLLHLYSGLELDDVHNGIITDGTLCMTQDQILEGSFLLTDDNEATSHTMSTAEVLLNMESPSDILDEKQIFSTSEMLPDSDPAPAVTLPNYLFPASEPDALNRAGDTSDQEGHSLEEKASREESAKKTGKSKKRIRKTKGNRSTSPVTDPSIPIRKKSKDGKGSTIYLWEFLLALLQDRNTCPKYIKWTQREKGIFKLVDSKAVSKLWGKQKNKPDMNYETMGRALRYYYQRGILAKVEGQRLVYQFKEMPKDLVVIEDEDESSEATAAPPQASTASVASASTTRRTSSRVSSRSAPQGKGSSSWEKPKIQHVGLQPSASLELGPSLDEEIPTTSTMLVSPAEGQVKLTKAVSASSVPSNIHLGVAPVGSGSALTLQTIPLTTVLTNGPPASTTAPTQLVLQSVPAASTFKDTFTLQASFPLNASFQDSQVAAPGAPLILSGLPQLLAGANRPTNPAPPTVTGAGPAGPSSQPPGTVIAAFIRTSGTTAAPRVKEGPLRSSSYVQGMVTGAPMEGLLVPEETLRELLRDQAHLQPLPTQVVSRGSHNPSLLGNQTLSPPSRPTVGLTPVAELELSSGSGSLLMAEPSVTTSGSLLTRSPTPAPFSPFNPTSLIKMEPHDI
# In short: as §1
# ELK4 = target: T7, ELK4 (Homo sapiens, UniProt P28324-2 1-405); details: protein: recombinant; tags: N-terminal GST; dsDNA, one strand shown
# T7 sequence: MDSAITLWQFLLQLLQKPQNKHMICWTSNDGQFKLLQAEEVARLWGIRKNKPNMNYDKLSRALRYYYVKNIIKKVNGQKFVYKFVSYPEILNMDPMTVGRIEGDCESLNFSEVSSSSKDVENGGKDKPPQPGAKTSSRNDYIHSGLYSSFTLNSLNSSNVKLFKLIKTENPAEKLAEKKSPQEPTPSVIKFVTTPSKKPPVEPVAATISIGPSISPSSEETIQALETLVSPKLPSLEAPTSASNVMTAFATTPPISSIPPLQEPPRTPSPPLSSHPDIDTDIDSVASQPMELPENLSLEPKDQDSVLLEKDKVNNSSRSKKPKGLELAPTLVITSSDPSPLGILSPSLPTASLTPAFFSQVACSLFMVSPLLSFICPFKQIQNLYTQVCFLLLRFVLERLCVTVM
# In short: as §1
# ETV2 = target: T8, ETV2 (Homo sapiens, UniProt O00321 1-342); details: protein: recombinant; tags: N-terminal GST; dsDNA, one strand shown
# T8 sequence: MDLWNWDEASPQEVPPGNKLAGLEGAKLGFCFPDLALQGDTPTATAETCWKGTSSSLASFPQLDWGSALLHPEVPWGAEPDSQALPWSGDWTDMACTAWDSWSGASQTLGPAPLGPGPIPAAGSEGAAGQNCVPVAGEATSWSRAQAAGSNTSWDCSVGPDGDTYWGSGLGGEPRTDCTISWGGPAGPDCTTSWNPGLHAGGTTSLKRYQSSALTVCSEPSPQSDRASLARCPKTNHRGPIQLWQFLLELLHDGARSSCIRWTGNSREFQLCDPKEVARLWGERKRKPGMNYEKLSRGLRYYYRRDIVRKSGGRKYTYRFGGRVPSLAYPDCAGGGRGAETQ
# In short: as §1
# ELF3 = target: T9, ELF3 (Homo sapiens, UniProt P78545 1-371); details: protein: recombinant; tags: N-terminal GST; dsDNA, one strand shown
# T9 sequence: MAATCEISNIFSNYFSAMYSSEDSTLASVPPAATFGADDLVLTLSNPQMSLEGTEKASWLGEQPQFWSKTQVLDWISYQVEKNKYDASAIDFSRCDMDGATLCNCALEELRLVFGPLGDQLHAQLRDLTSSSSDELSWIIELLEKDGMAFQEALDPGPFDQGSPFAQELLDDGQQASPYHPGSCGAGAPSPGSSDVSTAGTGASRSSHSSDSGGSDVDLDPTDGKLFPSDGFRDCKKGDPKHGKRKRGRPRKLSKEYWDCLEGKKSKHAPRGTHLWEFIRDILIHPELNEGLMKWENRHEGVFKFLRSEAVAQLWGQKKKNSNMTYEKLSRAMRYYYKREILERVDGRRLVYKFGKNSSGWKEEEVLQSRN
# In short: as §1
# CRX = CRX (Homo sapiens, UniProt O43186 1-299); details: protein: recombinant; tags: N-terminal GST; dsDNA, one strand shown
# Chain of CRX (O43186 whole entry): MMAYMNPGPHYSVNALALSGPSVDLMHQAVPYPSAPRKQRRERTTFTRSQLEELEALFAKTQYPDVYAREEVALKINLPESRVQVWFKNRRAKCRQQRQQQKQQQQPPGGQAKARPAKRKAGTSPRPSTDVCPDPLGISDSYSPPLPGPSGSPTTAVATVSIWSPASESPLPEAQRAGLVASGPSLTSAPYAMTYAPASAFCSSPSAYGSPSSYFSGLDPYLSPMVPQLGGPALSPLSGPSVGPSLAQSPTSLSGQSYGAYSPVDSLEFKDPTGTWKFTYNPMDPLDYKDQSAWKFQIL
# In short: as §1
# ETV1 = ETV1 (Homo sapiens, UniProt P50549 1-477); details: protein: recombinant; tags: N-terminal GST; dsDNA, one strand shown
# Chain of ETV1 (P50549 whole entry): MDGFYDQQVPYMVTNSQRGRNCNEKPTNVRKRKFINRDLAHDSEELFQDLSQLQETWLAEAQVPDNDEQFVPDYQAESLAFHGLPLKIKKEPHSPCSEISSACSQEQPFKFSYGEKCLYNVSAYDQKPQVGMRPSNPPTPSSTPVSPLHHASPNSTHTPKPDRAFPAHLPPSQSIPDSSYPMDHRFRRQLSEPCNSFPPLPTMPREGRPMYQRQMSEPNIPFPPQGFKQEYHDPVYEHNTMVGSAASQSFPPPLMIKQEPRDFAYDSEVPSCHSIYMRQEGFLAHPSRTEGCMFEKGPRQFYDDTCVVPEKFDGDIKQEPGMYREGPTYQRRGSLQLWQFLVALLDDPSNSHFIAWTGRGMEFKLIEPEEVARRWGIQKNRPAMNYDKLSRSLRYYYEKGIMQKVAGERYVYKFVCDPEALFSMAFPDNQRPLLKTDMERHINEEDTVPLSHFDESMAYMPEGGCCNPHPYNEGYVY
# In short: as §1
sequence,measurement,setting,value
TCATTA,binding signal,FLI1,"1.12 fold enrichment (6-mer frequency, TF over GST control)"
same,binding signal,GABPA,"1.07 fold enrichment (6-mer frequency, TF over GST control)"
same,binding signal,ERG,"1.06 fold enrichment (6-mer frequency, TF over GST control)"
same,binding signal,ELF1,"1.16 fold enrichment (6-mer frequency, TF over GST control)"
same,binding signal,EHF,"1.09 fold enrichment (6-mer frequency, TF over GST control)"
same,binding signal,SPI1,"1.12 fold enrichment (6-mer frequency, TF over GST control)"
same,binding signal,SPIB,"1.16 fold enrichment (6-mer frequency, TF over GST control)"
same,binding signal,FEV,"1.11 fold enrichment (6-mer frequency, TF over GST control)"
same,binding signal,ETV5,"1.11 fold enrichment (6-mer frequency, TF over GST control)"
same,binding signal,HSF1,"1.18 fold enrichment (6-mer frequency, TF over GST control)"
same,binding signal,SPIC,"1.24 fold enrichment (6-mer frequency, TF over GST control)"
same,binding signal,ELF4,"1.15 fold enrichment (6-mer frequency, TF over GST control)"
same,binding signal,ELK4,"1.16 fold enrichment (6-mer frequency, TF over GST control)"
same,binding signal,ETV2,"1.08 fold enrichment (6-mer frequency, TF over GST control)"
same,binding signal,ELF3,"1.07 fold enrichment (6-mer frequency, TF over GST control)"
same,binding signal,CRX,"1.62 fold enrichment (6-mer frequency, TF over GST control)"
same,binding signal,ETV1,"1.08 fold enrichment (6-mer frequency, TF over GST control)"

# From paper PMC7862700, “An all-to-all approach to the identification of sequence-specific readers for epigenetic DNA modifications on cytosine”
